From PubChem BioAssay AID933 (National Center for Advancing Translational Sciences (NCATS), 2007) come the findings set out here.

Records with an inconclusive call do not appear. Where a call stands in place of a potency, no number is given. Values without a mark were called inactive. Active and inactive are the calls of the source. The call rests on the fitted dose curve; in most records, active means well fitted activation curve with a large enough effect in the signal ratio, with a control signal flat; inconclusive means small, poorly fitted or top-dose-only effect, or a change in a side signal; inactive means flat fitted curve, though single readings scatter; the % refers to the signal ratio.
Potency means the concentration at half of the fitted maximal effect.

In this assay the target is Thyrotropin receptor (Homo sapiens) (UniProt P16473). Put plainly: Secondary Concentration-Response Assay for Agonists of the Thyroid Stimulating Hormone Receptor: HTRF Activity Detection.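 On activation: HEK 293 cells stably expressing human TSHR with RO 20-1724 phosphodiesterase inhibitor.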 As to conditions: HEK293-TSHR cells, cAMP HTRF ratio, 30 min; series mostly up to 91.7 µM. In short, it runs like this: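 Orthogonal confirmation in a separate TSHR-transfected HEK 293 line: cells in medium with 10 % FCS and 100 uM RO 20-1724 got compound for 30 min at room temperature. cAMP was measured by HTRF (d2-cAMP/anti-cAMP antibody), 615/660 nm emission.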
Thyrotropin receptor (Homo sapiens), sequence (P16473 whole entry, looked up): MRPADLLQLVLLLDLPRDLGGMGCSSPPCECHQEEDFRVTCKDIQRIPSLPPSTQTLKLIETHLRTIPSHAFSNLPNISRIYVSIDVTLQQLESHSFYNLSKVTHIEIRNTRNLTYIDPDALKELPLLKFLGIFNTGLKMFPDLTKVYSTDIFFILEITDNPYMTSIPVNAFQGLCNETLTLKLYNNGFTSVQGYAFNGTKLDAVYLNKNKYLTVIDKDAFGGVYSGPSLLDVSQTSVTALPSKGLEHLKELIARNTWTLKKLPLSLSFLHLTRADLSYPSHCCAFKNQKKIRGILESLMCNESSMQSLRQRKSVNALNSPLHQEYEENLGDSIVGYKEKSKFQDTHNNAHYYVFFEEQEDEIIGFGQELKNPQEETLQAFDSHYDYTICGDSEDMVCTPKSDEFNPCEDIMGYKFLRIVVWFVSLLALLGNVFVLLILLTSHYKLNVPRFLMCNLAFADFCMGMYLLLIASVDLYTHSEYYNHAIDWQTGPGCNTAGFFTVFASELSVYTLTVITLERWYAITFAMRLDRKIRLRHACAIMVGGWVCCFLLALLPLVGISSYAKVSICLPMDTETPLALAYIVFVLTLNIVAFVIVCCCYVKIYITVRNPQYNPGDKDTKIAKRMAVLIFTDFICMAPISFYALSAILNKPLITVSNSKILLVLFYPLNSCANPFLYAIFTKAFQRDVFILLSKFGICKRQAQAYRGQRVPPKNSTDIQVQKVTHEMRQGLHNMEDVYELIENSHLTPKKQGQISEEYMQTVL
A general note: Time-resolved FRET reads energy transfer from a long-lived donor to a nearby acceptor.
`COc1ccc(C2Nc3cccc(O)c3C(=O)N2Cc2ccccc2)cc1COc1ccc(NC(C)=O)cc1` (stereo not given): the Potency is 7.94 µM (active).

With `COc1ccc(C2Nc3ccc(NC(C)=O)cc3C(=O)N2Cc2ccccc2)cc1COc1ccc(NC(C)=O)cc1` (stereo not given), the Potency is 15.8 µM (active).

`COc1ccc(C2Nc3ccccc3C(=O)N2Cc2ccco2)cc1COc1ccc([N+](=O)[O-])c(C)c1` (stereo not given): the Potency result is “inactive”.

For the compound `COc1ccc(C=O)cc1COc1ccc(NC(C)=O)cc1`, the Potency entry is “inactive”.

In the case of `COc1ccc(CN(Cc2ccccc2)C(C)=O)cc1COc1ccc(NC(C)=O)cc1`, the Potency entry was “inactive”.

Regarding `COc1ccc(C2Nc3ccccc3C(=O)N2c2ccccc2)cc1CSc1ccccn1` (stereo not given), the Potency entry is “inactive”.

For the compound `O=C1c2ccccc2N2C(=O)c3ccccc3[C@H]2N1c1ccccc1`, the Potency result was “inactive”.

Regarding `COCCNC(=O)C(c1ccccc1)N(Cc1cccs1)C(=O)Cn1nnc2ccccc21` (stereo not given), the activation is -0.712% [at 0.00035 µM].

For `COc1cc(OC)cc(C(=O)N(Cc2ccco2)Cc2cccs2)c1`, the Potency entry was “inactive”.

For `Cc1ccccc1N1C(=O)c2ccccc2N2C(=O)c3ccccc3C12` (stereo not given), the Potency result was “inactive”.

Regarding `COc1ccc(C(=O)N(Cc2ccccc2)Cc2ccco2)c(O)c1`, the Potency was 15.8 µM (active).

On to `COc1cccc(OCc2cc(C3Nc4ccccc4C(=O)N3Cc3ccccc3)ccc2OC)c1` (stereo not given), for which the Potency result is “inactive”.

On to `COc1ccc(C2Nc3ccccc3C(=O)N2Cc2ccccc2)cc1COc1cccc(Cl)c1` (stereo not given), for which the Potency entry is “inactive”.

On to `COc1ccc(C2Nc3ccccc3C(=O)N2CCO)cc1COc1ccc(NC(C)=O)cc1` (stereo not given), for which the Potency result is “inactive”.

Consider `COc1ccc(CN(Cc2ccccc2)C(=O)c2ccccc2)cc1COc1ccc(NC(C)=O)cc1`, for which the Potency is 8.91 µM (active).

Turning to `CCOC(=O)c1cnc(-n2nc(C)cc2C)nc1-n1nc(C)cc1C`, the activation is -0.245% [at 0.00035 µM].

Turning to `Cc1cc(C)nc(N(C#N)CC(=O)N2CCC(C(N)=O)CC2)n1`, the activation was 1.28% [at 0.00035 µM].

For the compound `CCOC(=O)c1ccccc1OCc1cc(C2Nc3ccccc3C(=O)N2c2cccc3ccccc23)ccc1OC` (stereo not given), the Potency entry was “inactive”.

Regarding `COc1ccc(C2Nc3ccccc3C(=O)N2Cc2ccc(Cl)cc2)cc1COc1ccc(NC(C)=O)cc1` (stereo not given), the Potency is 3.16 µM (active).

As for `CCN(CC)CCN1C(=O)c2ccccc2NC1c1cccc(F)c1` (stereo not given), the Potency result is “inactive”.

Take `COc1ccc(C2Nc3ccccc3C(=O)N2Cc2ccccc2)cc1Cn1nnc2ccccc21` (stereo not given): the Potency entry is “inactive”.

`COc1ccc(C2Nc3ccccc3C(=O)N2Cc2ccccc2)cc1CSc1ccccn1` (stereo not given): the Potency result was “inactive”.

With `CC1(C)CC2CC(C)(CN2S(=O)(=O)c2ccc(N)cc2)C1` (stereo not given), the activation is -0.162% [at 0.00035 µM].

For `O=C(COC(=O)C12CC3CC(CC(Br)(C3)C1)C2)NCc1ccco1`, the Potency is 10 µM (active).

Turning to `COc1ccc(CN(Cc2ccccc2)S(=O)(=O)c2ccccc2)cc1COc1ccc(NC(C)=O)cc1`, the Potency result was “inactive”.

Take `COc1ccc(C2Nc3ccccc3C(=O)N2c2ccc(Cl)cc2)cc1COc1ccc(NC(C)=O)cc1` (stereo not given): the Potency entry is “inactive”.

Take `COc1ccc(C2Cc3ccccc3C(=O)N2Cc2ccccc2)cc1COc1ccc(NC(C)=O)cc1` (stereo not given): the Potency is 10 µM (active).

With `Cc1cc(Cl)c(S(=O)(=O)Nc2ccc3c(c2)OCO3)cc1OCC(N)=O`, the activation was -1.33% [at 0.00035 µM].

`CCOC(=O)COc1c(OC)cc(Cl)cc1C1Nc2ccccc2C(=O)N1c1ccccc1` (stereo not given): the Potency entry was “inactive”.

For `COc1ccc(CN(Cc2ccccc2)C(=O)c2ccc(O)cc2)cc1COc1ccc(NC(C)=O)cc1`, the Potency was 28.2 µM (active).

As for `O=C1C2C3CCCC3=C3CCCC3C2C(=O)N1c1ccc(F)cc1` (stereo not given), the Potency entry was “inactive”.

`COc1ccc(C2Nc3ccccc3C(=O)N2Cc2ccco2)cc1` (stereo not given): the Potency entry was “inactive”.

Regarding `COc1ccc(-c2nc3ccc(NC(=O)COC(C)=O)cc3c(=O)n2Cc2ccccc2)cc1COc1ccc(NC(C)=O)cc1`, the Potency entry was “inactive”.

Turning to `CC(=O)Nc1ccc(S(=O)(=O)N(C)c2ccccc2)cc1`, the activation is -0.796% [at 0.00035 µM].

For the compound `COc1ccc(C2Nc3ccc(NC(C)=O)cc3C(=O)N2Cc2cccc(Cl)c2)cc1COc1ccc(NC(C)=O)cc1` (stereo not given), the Potency is 7.94 µM (active).
